The campaign covered roughly 53,000 compounds. About 900 (1.7%) showed an effect of 50% or more. The list comes from a sample in which strong results are over-represented; it also holds similar structures and randomly drawn compounds.
Test system: Mycobacterium tuberculosis
Experiment: Cornell - Phenotypic assay to identify agents that inhibit growth of Mycobacterium tuberculosis
Type: functional
Set-up: scale not given: direction of the effect not stated beside the values
Details: 10 mM as filed; unlikely as a test dose

SMILES	Percent Effect [%]
COc1ccc(NC(=O)Cn2nc(C)c(C)cc2=O)cc1Cl	14.09
CNC(=O)CS(=O)(=O)C1CCN(S(=O)(=O)c2ccccc2Br)CC1	7.561
CCc1nnc(CN(C)C(=O)C2CC(=O)N(C3CC3)C2)o1 (stereo unspecified)	20.13
Cc1ccc(-c2cc(N)c(=O)n(CC(=O)NCC3CCCCC3)n2)s1	31.53
O=C(O)c1nnn(-c2ccc(F)c(F)c2)c1-c1ccncc1	8.364
CNc1nc2c(s1)C(c1c(F)cccc1Cl)CC(=O)N2 (stereo unspecified)	108
CC(C)(C)n1cc(NC(=O)C2CN(Cc3ccccc3)CCO2)cn1 (stereo unspecified)	19.34
CCN(CC)S(=O)(=O)N1CCCC1c1nnc2n1CCN(C)CC2 (stereo unspecified)	42.64
O=C(Cc1cccc(Cl)c1)N[C@@H]1CCNC[C@H]1O	2.906
Cc1nn(CCO)c(C)c1CNC1CCCCc2ccccc21 (stereo unspecified)	11.7
c1ccc2ncc(CC3CCNC3)cc2c1 (stereo unspecified)	-46.09
Cc1cc(CN(C)C(=O)CN2CCCCCC2=O)no1	6.807
CCNC(=O)c1cn2cc(-c3ccccc3Cl)n(CC3CC3)c(=O)c2n1	93.59
N#Cc1cn[nH]c1NCc1cc(Br)ccc1O	-2.668
COC(=O)Cn1c(=O)nc2n1C(=O)N(c1cccc(C)c1)C2	2.841
Br.COc1ccc(C(=O)CN(C2=NCCCCC2)c2ccccc2)cc1	15.77
CC(OCC1CC1)C(=O)Nc1ccn(Cc2ccccc2)n1 (stereo unspecified)	-1.057
CC(C)NC(=O)C(NC(=O)N1CCN(c2ccc(Cl)cc2)CC1)C(C)C (stereo unspecified)	76.86
CCc1cc(N(C)Cc2ccnc(C)c2)n2nc(C)c(C)c2n1	-23.54
COc1ccc2c(c1)OCC(CNc1cc(N)nc(SC)n1)C2 (stereo unspecified)	106.6
CN(C)CCCNC(=O)c1ccccc1NC(=O)c1ccccc1Cl	2.69
COCC(=O)N(Cc1ccc2[nH]ccc2c1)C1CC1	26.94
COc1cccc(CC2CCCN2Cc2nccn2C)c1 (stereo unspecified)	13.47
Nc1nnc(CCNC(=O)c2cccc(C3CCCNC3)c2)s1 (stereo unspecified)	4.454
O=C(N[C@@H]1CCC[C@@H](N2CCCC2)[C@@H]1O)c1cnn2cccnc12	-2.756
COCCN1CCC(Cc2cnc(-c3ccccc3C(=O)O)cn2)CC1	-34.65

SMILES	Percent Effect [%]
CC[C@H]1N(CC2CCC2)CCC[C@]12CCC(=O)N2Cc1ccncc1.O=C(O)C(F)(F)F.O=C(O)C(F)(F)F	23.16
CC(C)c1noc(CN2CCN(C(=O)c3cc(Cl)ccc3F)CC2)n1	34.44
CCOc1ccccc1C(=O)NCCc1ccoc1	23.58
Cc1cn2c(n1)CCC(NC(=O)CCOc1ccccc1F)C2 (stereo unspecified)	-34.23
CC(C)(CC(=O)Nc1cccc(Oc2ccccn2)c1)C(=O)O	-19.67
CC(CN1CCOCC1)NC(=O)NCc1cccs1 (stereo unspecified)	-17.54
O=C(O)C(F)(F)F.c1cc(-c2ccc3c(c2)CCC32CCN(c3nncs3)CC2)ccn1	20.52
Cc1ccccc1CN1CCOC(c2nccc(CN(C)C)n2)C1 (stereo unspecified)	-48.65
CCC(=O)N1CCCC(c2nc(N(C)C)ncc2-c2ccc(F)cc2)C1 (stereo unspecified)	78.09
CC(C)(C(N)=O)S(=O)(=O)c1ccc(Br)cc1	7.461
CNC(=O)c1coc(-c2csc(C)n2)c1	11.85
Cc1cccc(OC2CCN(C(=O)Cn3ccc4ccccc43)CC2)n1	59.2
CC(=O)N1CCC2(C1)c1ccccc1S(=O)(=O)N2Cc1ccccc1 (stereo unspecified)	-2.139
CCN(C)C(=O)c1cc(-c2ccn(C(C)C)n2)n2ccccc12	68.36
COCc1nc2cc(NCc3ccc(CO)o3)ccc2o1	97.16
CCNC(=O)CS(=O)(=O)NC1CCC(C)CC1 (stereo unspecified)	-36.82
O=c1oc(-c2ccc(F)cc2)nn1CN1CCSCC1	-31.85
CN(C)Cc1cccc(-c2cccnc2C(=O)NCc2ccco2)c1	0.1793
O=C(NCc1ccc(Br)cc1F)C1(O)CCSCC1	15.88
O=C(c1ccoc1)N1CC[C@@H]2O[C@@H](COCc3ccncc3)CC[C@@H]21	17.45
Cc1ccc(CN2CC[C@H]3C[C@@H](c4nc(C5CC5)cs4)O[C@@H]3C2)o1	40.45
CC(C)c1nn(C)c(N(C)C)c1CNCC(O)COc1ccccc1 (stereo unspecified)	51.29
Cc1cc2[nH]c(O)nc2cc1NCc1ccccc1	38.01
Cn1c(NC(=O)CNC(=O)C2CC2)nc2cc(Cl)ccc21	-3.36
OCCN1CCN(Cc2cc3c(cc2Br)OCCO3)CC1	-50.33
Cc1nsc(NCCNS(=O)(=O)c2ccccc2)n1	22.52

SMILES	Percent Effect [%]
CC(Cn1cncc1-c1cnn(Cc2ccccc2)c1)N1CCCCC1.Cl (stereo unspecified)	58.13
CS(=O)(=O)N1CCCC1C(=O)Nc1cnc2n1CCCC2 (stereo unspecified)	9.053
CCCc1cncnc1N1CCC(NCc2cc3ccccc3[nH]2)CC1	109.8
CCc1ccc(NC(=O)c2ncc(C(N)=O)cc2Cl)cc1F	15.72
COc1ccccc1C1(NCc2c(C)nc3c(C)cccn23)CCCC1.Cl	-17.64
CS(=O)(=O)NCCCNC(=O)c1cnc(-c2ccsc2)s1	-10.19
Cc1cc(C(=O)N2CC[C@H]3[C@@H]2CCC(=O)N3c2ccccc2)no1	0.08428
CC(O)c1cccc(Nc2nc(NCCO)c3ccccc3n2)c1 (stereo unspecified)	-13.85
CC(C)C(=O)N1CC[C@H]2N(C)CC[C@@]2(C(=O)N2CCOCC2)CC1.O=C(O)C(F)(F)F	-25.99
CC(C)O[C@@H]1CC[C@H]2[C@H]1OCCN2C(=O)c1nn(C)c2ccccc12	4.286
COc1cc(NCc2cccnc2)c(-c2nn[nH]n2)cc1OC	-25.93
C=Cn1ncc(CN2CCC(c3ncc(Cl)cc3S(C)(=O)=O)CC2)c1C	0.06604
N#Cc1cccnc1N1CCC(OCCc2ccccc2)CC1	33.41
Cc1cccnc1CN(C)C(C(=O)O)c1ccc(-n2cccn2)cc1 (stereo unspecified)	103.2
N[C@H]1CC[C@@H](n2cc(C(=O)N[C@H]3CCCc4ccccc43)nn2)CC1	52.81
c1csc(N2CCN(c3ncnc4sccc34)CC2)n1	8.465
CCC(CN1CCCC1)n1cncc1-c1cnn(-c2ccccc2)c1.Cl (stereo unspecified)	55.09
CCc1nccn1C1CCCN(C(=O)c2csc(COC)n2)C1 (stereo unspecified)	19.86
Oc1ccccc1-c1n[nH]c(C2CC2)n1	-27.03
Cc1ccc(-c2cc(CS(=O)(=O)NC3CCCNC3=O)on2)cc1 (stereo unspecified)	-20.71
CNC(=O)CNC(=O)c1ccc(-c2scnc2C)nc1	51.37
O=C1NCCCc2[nH]c(Cc3cccc(Cl)c3)nc21	-7.355
CN(C)C(=O)CN1CCCC(c2nccnc2-c2cccc(Cl)c2)C1 (stereo unspecified)	27.94
CCC1c2ccccc2CCN1CCNS(C)(=O)=O (stereo unspecified)	-0.3963
CO[C@@H]1CCN(Cc2ccccn2)[C@@H]2CN(Cc3ccco3)C[C@@H]21.O=C(O)C(F)(F)F.O=C(O)C(F)(F)F.O=C(O)C(F)(F)F	-14.11
COc1ccc2c(c1)OCC(Cc1cc(C(=O)N3CCCC3)ccn1)C2 (stereo unspecified)	3.952

SMILES	Percent Effect [%]
O=C(Cc1cccs1)N1CC[C@H]2[C@@H]1CCC(=O)N2c1cccnc1.O=C(O)C(F)(F)F	4.016
O=C(NCCc1ccccn1)c1[nH]nc2c1CCCC2	20.26
CCCC(C)(O)c1cc(C(N)=O)no1 (stereo unspecified)	45.9
COC1COC2(CCN(Cc3ccccc3F)CC2)C1.O=C(O)C(F)(F)F (stereo unspecified)	10.15
Cn1cc(CN2CC[C@H](O)[C@@H](n3ccc(=O)[nH]c3=O)CC2)cn1	-40.44
CCN(CC)c1ccc(NS(=O)(=O)c2cccnc2)cn1	24.54
Cn1cc(CN2CCc3nc4ccccc4c(=O)n3CC2)cn1	52.34
Cc1ccc(-c2nc(CN3CCC(N4CCNC4=O)CC3)co2)cc1	0.5995
Cc1cc2nc(C(C)C)cc(N3CCSCC3)n2n1	-12.34
O=C(c1cc(-c2cccs2)cs1)N1CCSCC1	48.33
CCCC(=O)NCC(Cc1cccc(F)c1)N1CCCC1=O (stereo unspecified)	2.564
OC1CN(c2nc3c(C(F)(F)F)cccc3s2)C1	-37.29
O=C(NCC(F)(F)F)c1coc(COc2cccc(F)c2)n1	71.66
O=C(c1ccc[nH]1)N(Cc1ccc(O)cc1)CC1CC1	43.3
COCCN1CC2(CCN(Cc3ccco3)CC2)c2ccccc21	57.89
NC(=O)C1CCCN(c2ccc(CNC(=O)c3csnn3)cc2)C1 (stereo unspecified)	-20.12
COc1ccc(Cl)cc1S(=O)(=O)N(C)CC(=O)Nc1ccccc1	28.1
Cc1nnc(SCC(=O)c2cc3c(cc2Cl)NC(=O)C3)s1	21.14
Cc1ccc(N2C[C@H]3CCN(Cc4ccncc4)C[C@H]3C2)nn1.O=C(O)C(F)(F)F	-19.26
CCn1nc(C)c(C(=O)NCc2csc(C3CC3)n2)c1C	69.61
OCc1ccc(Cl)c(NCc2cccnc2)c1	-14.09
COc1ccc2c(c1)C(=O)N(C)C1(CCN(CC3CC3)CC1)N2	-6.53
COc1ccc(C(=O)NCCNC(=O)c2scnc2Cl)cc1	-54.01

— ChEMBL document CHEMBL3988442, “University of Dundee, Small-Polar-MMV Screening Library” (2021)
